Values joined by “and” are separate entries in the source; they are usually repeats but may differ in a detail not shown here. Identical values can stand only once. Results filed as inconclusive are left out. Active and inactive are the calls of the source. Calls follow the shape of the dose curve; as a rule, active = well fitted cell-killing curve with a large enough effect; inconclusive = small, poorly fitted or top-dose-only effect; inactive = no such curve, though single readings can be large or run the other way. Peptide text beside a SMILES is read from it.
% is scaled to controls: 0 for no effect and ±100 for the full control effect; potency is read from the fitted curve at half-maximal effect.

A short description of the experiment: qHTS of pediatric cancer cell lines to identify multiple opportunities for drug repurposing: Primary screen for A673 cells (AID 1347092). Also: nearly all actives have a fitted effect of over 45% in size. The following applies: A673 Ewing sarcoma viability, CellTiter-Glo ATP luminescence, 48 h; series mostly up to 46 µM; activity change, negative = cytotoxic: at the top concentration. The text has this:
Drug repurposing or repositioning has been offered as a strategy for drug development in oncology programs. This approach has special potential for childhood cancers and other rare or orphan diseases, where the expected return on new drug development has been a disincentive to pharmaceuticals. […] In this project we exploit the poly-pharmacology of drugs to discover new indications via phenotypic screening of a panel of 19 well-characterized cell lines derived from solid tumors seen in children and adolescents. The goal is to identify approved drugs with previously unrecognized anticancer properties that has the potential to reveal new mechanisms and biological processes involved in carcinogenesis or drug resistance. We employed a titration-based paradigm (quantitative high-throughput screening or qHTS), where all compounds were tested at multiple concentrations for their effect on cell viability. Concentration-response curves (CRCs) were derived directly from the primary screen, and both potency and efficacy values were used to identify compounds with robust bioactivity profiles. We screened the NIH Chemical Genomics Center (NCGC) Pharmaceutical Collection (NPC) and Mechanism Interrogation Plate (MIPE) small molecule collections of approved and investigational compounds against these cell lines; and measured metabolically active cells after 48 hours of compound treatment as a proxy for cell viability. […] Assay Submitter: Nathalia J. Martinez, National Center for Advancing Translational Sciences, National Institutes of Health, Rockville, MD, USA; email: natalia.martinez@nih.gov. Shen, M et al. Quantitative high-throughput phenotypic screening of pediatric cancer cell lines identifies multiple opportunities for drug repurposing. Oncotarget 2017 Dec 19;9(4):4758-4772. PMID 29435139.
The cells were obtained from University of North Carolina (UNC), Pediatric Preclinical Testing Program (PPT), and Coriell Institute (CI). qHTS cell viability assay: Cells were assayed in growth media at a density of 500-1,000 cells/well. Five microliters of cells were dispensed into 1,536-well, white, solid-bottom, TC-treated plates (Greiner Bio One) using a multidrop dispenser and incubated at 37 degrees C, 5% CO2, under a humidified atmosphere for 5 hours. Twenty-three nanoliters of compounds and controls (neutral control DMSO or positive control bortezomib at final concentration of 2.3 uM) were subsequently transferred by Kalypsys pintool. For primary screens, the MIPE collection was tested at 11-point dilutions (final concentrations range from 0.78 nM to 46 µM) and the NPC collection at 8-point dilutions (final concentrations range from 0.59 nM to 46 µM). Compounds tested in follow-up screens were assayed at 11-point dilutions. Cells were incubated for 48 hours, followed by addition of 3 uL of CellTiter-Glo (Promega). After a 15min incubation at room temperature, samples were analyzed for luminescence intensity using a ViewLux High-throughput CCD imager equipped with clear filters.
For the compound `C[C@]12CCC(=O)C=C1CC[C@@H]1[C@H]2[C@@H](O)C[C@@]2(C)[C@H]1CC[C@]2(O)C(=O)CO`, the Potency is 18.7 µM (active). `COc1cc(Nc2c(C#N)cnc3cc(OCCCN4CCN(C)CC4)c(OC)cc23)c(Cl)cc1Cl`: the Potency was 10.6 µM (active) and 11.8 µM (active). Still for that read-out and setting: the figure for `Cc1cc(Cl)ccc1OCCCC(=O)NO` is 2.96 µM (active); for `Cc1nc(Nc2ncc(C(=O)Nc3c(C)cccc3Cl)s2)cc(N2CCN(CCO)CC2)n1` it is 3.72 µM (active) and 3.35 µM (active).

Take `CCN(CC)CCOc1ccc(Nc2ncc3cc(-c4c(Cl)cccc4Cl)c(=O)n(C)c3n2)cc1`: the Potency is 0.118 µM (active). The same measure, in the same setting: the figure for `CN(C)CCCC1(c2ccc(F)cc2)OCc2cc(C#N)ccc21` (stereo not given) is 29.6 µM (active).

With `CCCCc1ccc2nc(NC(=O)OC)[nH]c2c1`, the Potency is 9.3 nM (active) and 21.1 nM (active). On the same count and under the same terms, the entry for `CC(C)c1ccc2oc3nc(N)c(C(=O)O)cc3c(=O)c2c1` is “inactive”.

`O=C1c2ccccc2-c2n[nH]c3cccc1c23`: the Potency was 1.87 µM (active). Regarding `Cc1ncc([N+](=O)[O-])n1CC(C)O` (stereo not given), the “activity change, negative = cytotoxic” value was -4.14% (inactive). `c1cnc2cc3c(cc2n1)C1CNCC3C1`: the “activity change, negative = cytotoxic” value was -16.6% (inactive).

`NC(=O)Cc1cccc(C(=O)c2ccccc2)c1N`: the Potency result was “inactive”. The same measure, in the same setting: the entry for `NNc1nncc2ccccc12` is “inactive”. `COCCCN1CCC(NC(=O)c2cc(Cl)c(N)c3c2OCC3)CC1`: the “activity change, negative = cytotoxic” value is -3.23% (inactive). For the compound `Clc1ccc(C(Cn2ccnc2)OCc2ccsc2Cl)c(Cl)c1` (stereo not given), the Potency was 23.5 µM (active).

For the compound `COC(=O)[C@H](Cc1ccccc1)NC(=O)[C@@H](N)CC(=O)O` (H-Asp-Phe-OMe), the Potency entry is “inactive”.

Regarding `Cc1c(C(=O)NN2CCCCC2)nn(-c2ccc(Cl)cc2Cl)c1-c1ccc(Cl)cc1`, the Potency was 4.69 µM (active). Regarding `O=P(O)(O)C(O)(Cn1ccnc1)P(=O)(O)O`, the “activity change, negative = cytotoxic” value is 0.0204% [at 16.1 µM] (inactive). Same read-out and setting: the figure for `COc1ccccc1N1CCN(CCN(C(=O)C2CCCCC2)c2ccccn2)CC1` is -7.08% (inactive).

On to `CCCS(=O)c1ccc2nc(NC(=O)OC)[nH]c2c1` (stereo not given), for which the Potency is 29.6 µM (active). As to `Oc1ccc(OCc2ccccc2)cc1`, the “activity change, negative = cytotoxic” value is -3.86% (inactive). For the compound `Oc1ccc2ccccc2c1SSc1c(O)ccc2ccccc12`, the Potency is 18.7 µM (active).

Consider `COC(=O)N[C@H](C(=O)N[C@@H](Cc1ccccc1)[C@@H](O)CN(Cc1ccc(-c2ccccn2)cc1)NC(=O)[C@@H](NC(=O)OC)C(C)(C)C)C(C)(C)C`, for which the “activity change, negative = cytotoxic” value is -10.4% (inactive). As for `Oc1ccc(-c2nc(-c3ccc(F)cc3)c(-c3ccncc3)[nH]2)cc1`, the Potency is 14.8 µM (active).

As to `COc1cc2c(cc1OC)C1CC(=O)C(CC(C)C)CN1CC2` (stereo not given), the “activity change, negative = cytotoxic” value is 1.18% (inactive). Same read-out and setting: for `Cc1cc(=O)oc2cc(O)ccc12` the value was -18.3% (inactive). Turning to `N[C@@H](Cc1cc(I)c(Oc2cc(I)c(O)c(I)c2)c(I)c1)C(=O)O`, the Potency result is “inactive”. Same read-out and setting: the figure for `Clc1ccc(C(Cn2ccnc2)OCc2c(Cl)cccc2Cl)c(Cl)c1` (stereo not given) is 21.1 µM (active) and 18.7 µM (active); for `Cc1ccc(C(=O)c2cc(O)c(O)c([N+](=O)[O-])c2)cc1` it is 11.8 µM (active). As to `CC(C)Oc1ccc2c(=O)c(-c3ccccc3)coc2c1`, the Potency entry was “inactive”. As for `CC(C)[C@H](N)C(=O)OCCOCn1cnc2c(=O)[nH]c(N)nc21`, the Potency entry is “inactive”. Same read-out and setting: the figure for `Nc1nc(OCc2ccccc2)c2[nH]cnc2n1` is 18.7 µM (active). Consider `CC1(C)NC(=O)N(c2ccc([N+](=O)[O-])c(C(F)(F)F)c2)C1=O`, for which the “activity change, negative = cytotoxic” value is -6.61% (inactive). On the same count and under the same terms, the figure for `CCOc1cc(CC(=O)N[C@@H](CC(C)C)c2ccccc2N2CCCCC2)ccc1C(=O)O` is -21.2% (inactive); for `O=C1CCc2ccc(OCCCCN3CCN(c4cccc(Cl)c4Cl)CC3)cc2N1` it is 4.3% (inactive); for `CC(=O)NC[C@H]1CN(c2ccc(N3CCOCC3)c(F)c2)C(=O)O1` it is -0.0075% (inactive). With `CS(=O)(=O)OCCCCOS(C)(=O)=O`, the Potency result was “inactive”. In the case of `O=c1c(O)c(-c2ccc(O)cc2O)oc2cc(O)cc(O)c12`, the “activity change, negative = cytotoxic” value is -0.595% (inactive). As to `NC(=NCc1ccccc1)NC(=O)c1nc(Cl)c(N)nc1N`, the Potency was 5.9 µM (active).

For the compound `O=C(O)c1cn(-c2ccc(F)cc2)c2cc(N3CCNCC3)c(F)cc2c1=O`, the Potency entry was “inactive”.

(Values after PubChem BioAssay (NCATS).)
